Screens (PubChem BioAssay)
A selection: hits, their analogues and other compounds. The true share with any hit is near 4.6%.
KLK7 zymogen act: proKLK7 zymogen activators, primary screen, biochemical, fluorescence intensity; AID 652039, 2013; hit rate 0.9% among 370,000; activation, % at 7 µM; Kallikrein-7 (Homo sapiens), P49862; purified proKLK7, EDANS-DABCYL substrate fluorescence; 100% is mature enzyme control, 0% vehicle;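 active = activation above the mean of all tested compounds plus 3 SD, computed per campaign excluding outliers beyond control limits, cut at about 13% in these data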
FAS-TE inh: FAS thioesterase domain inhibitors, primary screen, biochemical, fluorescence intensity, uHTS; inhibition, % at 15 µM; AID 602261, 2012; Fatty acid synthase (Homo sapiens), P49327; hit rate 0.67% among 360,000; recombinant FAS-TE, OMFH fluorogenic substrate, fluorescence endpoint;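 active = compounds whose normalised, plate-corrected inhibition of enzyme fluorescence in the single-dose primary screen is 50% or more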
ADAM17 inh: ADAM17 inhibitors, primary screen, biochemical, QFRET; AID 720648, 2013; recombinant ADAM17, EDANS/DABCYL FRET peptide cleavage; inhibition, % at 6.95 µM; hit rate 0.83% among 370,000;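 active = inhibition above the mean of compounds lying between control limits plus 3 SD, set per campaign, cut at about 8.5% in these data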
NR3A LBD binder: binders of NR3A ligand-binding domain, primary screen, biophysical, differential scanning fluorimetry, uHTS. AID 1259313, 2017. NR3A LBD differential scanning fluorimetry, Tm shift; 0% = protein alone, 100% = glycine-bound protein. hit rate 2.5% among 340,000. Glutamate receptor ionotropic, NMDA 3A (GRIN3A) ligand-binding domain. Tm shift relative to glycine control, % at 25 µM;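 active = melting temperature shift of at least 10% of the positive control shift, at one fixed dose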
ADAM10 inh: human ADAM10 inhibitors, primary screen, biochemical, QFRET, HTS; Disintegrin and metalloproteinase domain-containing protein 10 (Homo sapiens), O14672; recombinant ADAM10, EDANS/DABCYL FRET peptide cleavage, 3 h; inhibition, % at 7 µM; hit rate 0.62% among 370,000; AID 720582, 2013;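 active = inhibition above a per-campaign cutoff equal to the mean of compounds falling between control-based bounds plus 3 SD, cut at about 20% in these data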
Target sequence (O14672 214-748 limits assumed): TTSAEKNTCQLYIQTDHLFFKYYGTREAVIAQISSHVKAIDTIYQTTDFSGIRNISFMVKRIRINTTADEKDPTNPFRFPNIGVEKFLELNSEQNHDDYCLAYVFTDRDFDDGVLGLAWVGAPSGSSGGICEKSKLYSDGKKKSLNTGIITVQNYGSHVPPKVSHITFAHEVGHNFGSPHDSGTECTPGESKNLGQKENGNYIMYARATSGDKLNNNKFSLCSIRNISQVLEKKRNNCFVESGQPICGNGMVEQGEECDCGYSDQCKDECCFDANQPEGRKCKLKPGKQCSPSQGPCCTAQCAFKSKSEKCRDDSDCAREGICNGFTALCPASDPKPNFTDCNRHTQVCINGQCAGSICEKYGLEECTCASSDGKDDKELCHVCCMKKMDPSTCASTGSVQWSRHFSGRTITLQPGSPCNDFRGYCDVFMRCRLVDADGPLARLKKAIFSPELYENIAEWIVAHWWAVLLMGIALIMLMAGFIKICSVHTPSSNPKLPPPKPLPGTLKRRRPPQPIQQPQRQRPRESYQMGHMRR
Each line names hits and unclear results; the compound was inactive in the other large screens.

Nc1cc(-c2ccc(Br)cc2)[nH]n1	NR3A LBD binder 11.6
CC(=O)Nc1sc(NC(=O)c2ccccc2)nc1-c1cccs1	NR3A LBD binder 18
COc1ccccc1/C=C/C(=O)OCC(=O)c1c[nH]c2ccccc12	NR3A LBD binder 11
O=C(N/N=C/c1cccc(O)c1)c1ccc(NC(=O)C2CCCCC2)cc1	NR3A LBD binder 10
O=C(COC(=O)c1cc(-c2ccccc2)nc2ccccc12)NC1CC1	none
COC(=O)C1=C(C)N(Cc2ccc(C(F)(F)F)cc2)C(=NCC2CC2)NC1c1ccccc1C(F)(F)F (centres undefined)	none (no result: FAS-TE inh, NR3A LBD binder)
CCOC(=O)NC(=O)/C(N=Nc1ccc(C(F)(F)F)cc1)=C(\C)O	NR3A LBD binder 154
Cc1ccc(C(C)C)c(OCc2ccc(C(=O)N/N=C/c3ccc(O)cc3O)cc2)c1	NR3A LBD binder 26.0
O=C(/C(=N/N=C/c1ccc(O)c(O)c1O)c1ccccc1)c1ccccc1	NR3A LBD binder 18
O=C1C(NC(=O)N2c3ccccc3C=Cc3ccccc32)CCCCN1Cc1cccc(Cl)c1 (centres undefined)	none (no result: FAS-TE inh, NR3A LBD binder)
COc1ccc(OC)c(S(=O)(=O)Nc2cccc(-c3ccc(N4CCCCCC4)nn3)c2)c1	none
CN1/C(=C\C(=O)Nc2ccc(F)cc2)C(C)(C)c2ccccc21	none
COCCN(C(=O)COC(=O)c1ccccc1Nc1ccccc1)c1c(N)n(Cc2ccccc2)c(=O)[nH]c1=O	NR3A LBD binder 19
O=C(Nc1ccc(-c2nc3ccccc3[nH]2)cc1)c1ccccc1NS(=O)(=O)c1ccc(F)cc1	NR3A LBD binder 30
O=[N+]([O-])c1ccc(Nc2nc(N/N=C/c3cccc(F)c3)nc(N3CCCC3)n2)cc1	NR3A LBD binder 25
COP(=O)(O)C(COCCC(CC(C)C)NC(=O)OCc1ccccc1[N+](=O)[O-])NC(=O)OCc1ccccc1 (centres undefined)	none (no result: KLK7 zymogen act, FAS-TE inh, NR3A LBD binder)
COC(=O)[C@]12C[C@H](CC(=O)NCc3cccs3)C(=O)N(Cc3ccccc3)C1=C[C@H](C(C)(C)C)O[C@@H]2C	none (no result: FAS-TE inh, NR3A LBD binder)
O=C(Cn1nnc(-c2ccccc2F)n1)Nc1ccc(F)cc1F	none (no result: FAS-TE inh, NR3A LBD binder)
CC(=O)c1ccc(N2CCC(c3cc(-c4ccc(Cl)cc4)n[nH]3)CC2)c([N+](=O)[O-])c1	NR3A LBD binder 14 (no result: KLK7 zymogen act, ADAM17 inh, ADAM10 inh)
CN(C)S(=O)(=O)c1cc(C(=O)NCC2CCCO2)c(Cl)cc1Cl (centres undefined)	NR3A LBD binder 18
O=C(Nc1ccc(S(=O)(=O)Nc2cnc3ccccc3n2)cc1)c1ccc(F)cc1	none
C[C@@H]1CN([C@H](C)CO)S(=O)(=O)c2ccc(Br)cc2O[C@H]1CN(C)CC1CCOCC1	none (no result: FAS-TE inh, NR3A LBD binder)
Cc1ccc2c(c1)[C@@H]1CN(C)CC[C@@H]1N2S(=O)(=O)c1ccc(F)cc1	NR3A LBD binder 14
COc1ccc(S(=O)(=O)Nc2cc(C)ccc2OC)cc1C	NR3A LBD binder 12
CCN(CC)c1ccc(C=Nc2ccc(C)cc2)c(O)c1	NR3A LBD binder 13
O=C(CCn1nc(-c2ccc(Cl)cc2)ccc1=O)N1CCN(c2ccccc2)CC1	FAS-TE inh 51.3
Clc1ccc(N/N=C/c2ccncc2)cc1Cl	NR3A LBD binder 12
CS(=O)(=O)OC12CCCN(C1)/C(=C/c1ccc(Cl)cc1)C2 (centres undefined)	none (no result: FAS-TE inh, NR3A LBD binder)
CN(C)[C@H]1CCN(c2ccc3c(c2)O[C@H]2CCN(C2)S3(=O)=O)C1	none (no result: FAS-TE inh, NR3A LBD binder)
O=C(Nc1nc(-c2ccccc2)cs1)C1CCCN(S(=O)(=O)c2ccccc2)C1 (centres undefined)	ADAM17 inh 9.4
COc1cc(NC(=O)Nc2ccc3c(c2)OCO3)cc(OC)c1OC	NR3A LBD binder 26
O=C(NCCc1c[nH]c2ccccc12)OCc1cn(Cc2cccc(F)c2)nn1	none (no result: FAS-TE inh, NR3A LBD binder)
Cc1ccc(C(=O)Nc2ccccc2OC(F)F)cc1	NR3A LBD binder 13
Cn1ncc(Br)c1C(=O)Nc1ccc(Cl)cn1	NR3A LBD binder 13
Cc1cccc(-c2nc(Nc3cccc(O)c3)c3ccccc3n2)c1	NR3A LBD binder 32.3
Cc1ccc(NC(=O)c2ccc(Nc3ccccc3F)nc2)cc1	NR3A LBD binder 30
Nc1nc(/C=C/c2cccnc2)nc(-c2ccccc2O)n1	none
O=C(O)c1cccc(S(=O)(=O)NCC(=O)N2CCN(c3ccccn3)CC2)c1	none (no result: FAS-TE inh, NR3A LBD binder)
CN(c1ccccc1)S(=O)(=O)c1ccc(Cl)c(C(=O)Nc2ccc(-c3nc4ccccc4[nH]3)cc2)c1	NR3A LBD binder 19
O=C(Oc1ccc(/C=N/NC(=O)c2ccccn2)cc1)c1ccc(Br)cc1	none
CNC(=O)c1ccc(NC(=O)Nc2ccccc2)cc1	NR3A LBD binder 25.5
CCCC1CCC2(CC1)CCC2OC(=O)Nc1cc(C)cc(C)c1 (centres undefined)	none (no result: KLK7 zymogen act, FAS-TE inh, NR3A LBD binder)
O=C(N/N=C\c1ccc(-c2cccc(Cl)c2)o1)C(=O)NC1CCCC1	NR3A LBD binder 24
Cc1cc([N+](=O)[O-])ccc1-c1ccc(/C=N/NC(=O)c2ccc(Br)o2)o1	NR3A LBD binder 27
O=C(O)c1cccc2c1-c1ccc(Cl)cc1C2=O	NR3A LBD binder 14.0
COC(=O)c1ccc(COc2ccccc2/C=C(\C#N)C(=O)Nc2ccc(C)cc2C)cc1	none
Cc1nnc(NCCc2ccccc2)[nH]c1=O	none
N#Cc1ccc(/C=C2\CC3(OC(=O)c4ccc(F)cc4)CCCN2C3)cc1 (centres undefined)	none (no result: FAS-TE inh, NR3A LBD binder)
CCSc1nc2c(c(=O)[nH]1)C(c1ccccn1)C1=C(CC(C)(C)CC1=O)N2 (centres undefined)	KLK7 zymogen act 32
O=C(Nc1ccc(F)cc1)c1cccc(C(=O)Nc2ccc(F)cc2)c1	none
O=C(N/N=C/c1ccc(O)cc1O)c1ccc(NC(=O)C2CCCCC2)cc1	NR3A LBD binder 23
CC(C)N1CCCCC(NC(=O)c2ccc(-c3ccccc3)cc2)C1=O (centres undefined)	none (no result: FAS-TE inh, NR3A LBD binder)
O=[N+]([O-])c1ccc(OCCCN2CCC(C(O)(c3ccccc3)c3ccccc3)CC2)c(Cl)c1	none (no result: FAS-TE inh, NR3A LBD binder)
Cc1ccc(-n2c(C)cc(C3=NNC(=NC4CC4)SC3)c2C)cc1C	ADAM17 inh 9.5
COc1cccc(Cn2cc(COC(=O)NCCc3c[nH]c4ccccc34)nn2)c1	none (no result: FAS-TE inh, NR3A LBD binder)
CC(C)CN1C(=O)[C@]2(CC(=O)N(C)C2c2ccccc2)c2cc(-n3cc(-c4ccccc4)nn3)ccc21 (some centres undefined)	none (no result: FAS-TE inh, NR3A LBD binder)
O=C(NCCCN1CCOCC1)c1ccc(Sc2cccc(Cl)c2)c([N+](=O)[O-])c1	NR3A LBD binder 19
O=C(CN1C(=O)S/C(=C\c2ccc(O)cc2)C1=O)c1ccccc1	NR3A LBD binder 10
CCOc1ccccc1OCCCC(=O)Nc1nc2ccccc2[nH]1	none
CCn1c(SCC(=O)Nc2nccs2)nnc1-c1cc2cccc(OC)c2o1	none
